# Bioassay records (PubChem)
# T cruzi growth-1 = T. cruzi intracellular proliferation inhibitors, primary screen, cell-based, beta-gal Tulahuen parasites, NIH3T3 host, luminescence; AID 624255, 2012; inhibition, % at 8.34 µM; T. cruzi beta-gal in NIH3T3, GalScreen luminescence, 90 h; 5.9% of 77,000 active;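 active = mean inhibition above about 93%, with at least 55% of replicates each passing it, limit read from the data, passing the limit was not always enough; inconclusive = only one of those two conditions holds; inactive = neither condition holds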
# C diff growth = C. difficile growth inhibitors, primary screen, HTS; AID 1259249, 2017; 0.25% of 86,000 active; Clostridium difficile clinical isolate growth, OD600, 24 h; active compounds read low; growth activity, negative = inhibition, % at 16 µg/mL (by protocol);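 active = mean growth activity at or below -80% and every replicate also at or below -80%; inconclusive = mean at or below -80% but some replicate above -80%; inactive = mean growth activity above -80%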;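 also: 0% = DMSO wells and -100% = levofloxacin 16 µg/mL wells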
# T cruzi growth-2 = T. cruzi intracellular proliferation inhibitors, confirmation, cell-based, NIH3T3 host, beta-gal parasite, luminescence, cherry-pick; 72% of 5,600 active; T. cruzi beta-gal in NIH3T3, GalScreen luminescence, 90 h; shares compounds with T cruzi growth-1; inhibition, % at 8.35 µM;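 active = mean replicate inhibition above about 95% and at least 55% of replicates individually reaching it, limit read from the data; inconclusive = only one of the two criteria is met; inactive = neither criterion is met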
# T cruzi growth-3 = inhibitors of intracellular T. cruzi replication, confirmation, NIH3T3 host cells, beta-gal parasites, cherry-pick, set 2; shares compounds with T cruzi growth-1; T. cruzi beta-gal in NIH3T3, GalScreen luminescence, 90 h; inhibition, % at 2.09 µM; 21% of 5,600 active;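 active = mean inhibition above about 95%, with at least 55% of replicates also reaching it, limit read from the data; inconclusive = meets just one of the two conditions; inactive = meets neither condition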;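 also: plate controls were neutral control median for no effect and positive control median for full effect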
# NIH3T3 tox = cytotoxicity in mouse NIH/3T3 fibroblasts, confirmation, cytotoxicity control for T. cruzi proliferation inhibitor project, cell-based, cherry-pick, single point. shares compounds with T cruzi growth-1. NIH/3T3 viability, CellTiter-Glo ATP luminescence, 90 h. cytotoxicity (signal decrease), % at 8.35 µM. 14% of 5,600 active. AID 651742, 2012;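 active = mean signal decrease across replicates above about 35% based on untreated-well scatter, with enough replicates individually passing, limit read from the data; inconclusive = no rule stated though some were filed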;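 also: 0% = median of neutral control wells and 100% = median of positive control wells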
# NIH3T3 tox 2 = NIH/3T3 fibroblast cytotoxicity, confirmation, cytotoxicity control, cell-based, cherry-pick, single point, set 2; shares compounds with T cruzi growth-1; NIH/3T3 viability, CellTiter-Glo ATP luminescence, 90 h; inhibition, % at 24.9 µM; 56% of 5,600 active;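 active = mean loss of cell viability signal at or above a set limit, and enough replicates individually reaching it; inconclusive = meets only the mean limit or only the replicate share; inactive = meets neither condition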;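 also: 0% = median of neutral control wells and 100% = median of positive control wells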
# * hit, by the source's call; ? = inconclusive; . = no result given; + = active, no number. The full list was thinned out, with hits kept by preference.
SMILES,T cruzi growth-1,C diff growth,T cruzi growth-2,T cruzi growth-3,NIH3T3 tox,NIH3T3 tox 2
COc1cccc(S(=O)(=O)N(C)C[C@H]2OCc3cn(nn3)CCCC(=O)N([C@@H](C)CO)C[C@H]2C)c1,43,3,.,.,.,.
CC(=O)N1[C@@H]2c3ccc(C4=CCCCC4)c(=O)n3C[C@H]1[C@H](CO)[C@H]2C(=O)N[C@@H](C)c1ccccc1,+,0,-46,-59,3,2
Cc1ccc(S(=O)(=O)N[C@@H]2CC[C@H](CCNC(=O)Cc3ccccn3)O[C@@H]2CO)cc1,-17,-1,.,.,.,.
N#C[C@@H]1[C@H](c2ccc(C3=CCCCC3)cc2)[C@H](CO)N1C(=O)NC1CCCCC1,107*,-6,104*,70,30,44*
C[C@@H]1CN([C@H](C)CO)S(=O)(=O)c2ccc(C3=CCCC3)cc2O[C@@H]1CN(C)Cc1ccccc1F,103*,-2,99*,105*,4,107*
Cc1noc(C)c1NC(=O)N(C)C[C@@H]1OCc2ccccc2-c2ccccc2C(=O)N([C@@H](C)CO)C[C@H]1C,27,0,.,.,.,.
C[C@@H]1CN([C@H](C)CO)C(=O)c2cccc(NC(=O)Nc3ccc4c(c3)OCO4)c2O[C@H]1CN(C)S(=O)(=O)c1cccs1,80,.,.,.,.,.
CC(C)(C)[S@@](=O)N1Cc2cc(C(=O)NCCN3CCCC3)nc(-c3cccc(-c4ccc(C#N)cc4)c3)c2[C@H]1CCO,33,.,.,.,.,.
C[C@@H](NC(=O)[C@@H]1[C@@H](CO)[C@@H]2Cn3c(cccc3=O)[C@H]1N2C(=O)C1CCC1)c1ccccc1,41,-2,.,.,.,.
C[C@H](CO)N1C[C@H](C)[C@H](CN(C)C(=O)Nc2ccc(F)cc2)Oc2cc(-c3ccc(F)cc3)ccc2S1(=O)=O,119*,.,104*,74,11,56*
Cc1ccc(S(=O)(=O)Nc2cccc3c2O[C@@H](CN(C)C)[C@@H](C)CN([C@@H](C)CO)C3=O)cc1,54,0,.,.,.,.
O=C(C[C@@H]1C=C[C@@H](NC(=O)c2cccc(F)c2)[C@H](CO)O1)NCc1ccc(Oc2ccccc2)cc1,4,2,.,.,.,.
C[C@@H]1CN([C@@H](C)CO)C(=O)c2c(c3ccccc3n2C)-c2ccccc2CO[C@@H]1CN(C)Cc1ccncc1,-10,.,.,.,.,.
C[C@H]1CN([C@@H](C)CO)S(=O)(=O)c2ccc(C#Cc3ccccn3)cc2O[C@H]1CN(C)Cc1ccc(F)cc1,116*,3,103*,76,3,37*
C/C=C/c1cnc2c(c1)C(=O)N([C@@H](C)CO)C[C@@H](C)[C@H](CN(C)C(=O)Nc1ccc(C(F)(F)F)cc1)O2,92,-6,.,.,.,.
C[C@H](CO)N1C[C@H](C)[C@H](CN(C)C(=O)Nc2ccnc(N3CCOCC3)c2)OCc2ccccc2-c2ccccc2C1=O,110*,-5,?,85,4,24
C/C=C/c1ccc2c(c1)O[C@H](CN(C)C(=O)Nc1cccc(F)c1)[C@H](C)CN([C@H](C)CO)S2(=O)=O,105*,6,99*,78,21,39*
COC(=O)[C@H]1[C@H](CO)[C@H]2Cn3c(ccc(-c4ccccc4)c3=O)[C@H]2N1Cc1cccc(F)c1,87,3,.,.,.,.
O=C(C[C@@H]1CC[C@H]2[C@@H](COC[C@H](O)CN2Cc2cccc(F)c2)O1)NCC1CCCCC1,-36,0,.,.,.,.
C[C@@H]1CN([C@H](C)CO)C(=O)c2cc(NS(=O)(=O)c3ccc(Cl)cc3)ccc2O[C@@H](C)CCCCO[C@H]1CN(C)S(=O)(=O)c1ccccc1,.,-1,.,.,.,.
C[C@@H]1CCCCO[C@H](CN(C)C(=O)Nc2ccc(C(F)(F)F)cc2)[C@H](C)CN([C@@H](C)CO)C(=O)c2cc(NC(=O)c3ccccc3)ccc2O1,86,-2,.,.,.,.
C[C@@H](O)C#Cc1ccc([C@@H]2[C@H](CO)N3CCCCN(C(=O)c4ccncc4)C[C@@H]23)cc1,1,-6,.,.,.,.
COc1ccc2c3c([nH]c2c1)[C@H](CO)N(CC1CCOCC1)CC31CN(C(=O)C2CCOCC2)C1,.,2,.,.,.,.
CCCC#Cc1ccc2c(c1)O[C@H](CN(C)Cc1ccncc1)[C@@H](C)CN([C@H](C)CO)S2(=O)=O,118*,5,98*,?,37*,104*
COc1ccc(S(=O)(=O)Nc2ccc3c(c2)C(=O)N([C@H](C)CO)C[C@H](C)[C@H](CN(C)C(=O)CCC(F)(F)F)OCCCC[C@H](C)O3)cc1,-56,-3,.,.,.,.
SMILES,T cruzi growth-1,C diff growth,T cruzi growth-2,T cruzi growth-3,NIH3T3 tox,NIH3T3 tox 2
N#C[C@H]1[C@@H](c2ccc(C3=CCCCC3)cc2)[C@@H](CO)N1C(=O)Nc1ccccc1F,69,-8,.,.,.,.
O=C(C[C@H]1C[C@@H]2c3cc(NC(=O)Nc4ccccc4F)ccc3O[C@@H]2[C@H](CO)O1)NCc1ccccn1,109*,-1,18,2,7,10
C[C@@H]1CN([C@@H](C)CO)C(=O)c2cc(NS(=O)(=O)c3ccc(F)cc3)ccc2O[C@H]1CN(C)Cc1ccc(Cl)c(Cl)c1,?,16,105*,53,30,104*
C[C@@H]1CN([C@@H](C)CO)S(=O)(=O)c2ccc(C#CC(C)(C)O)cc2O[C@@H]1CN(C)Cc1ccccc1,42,-5,.,.,.,.
Cc1ccccc1-c1ccc2c(c1)O[C@@H](CN(C)Cc1ccncc1)[C@@H](C)CN([C@@H](C)CO)S2(=O)=O,90,2,.,.,.,.
O=C(Nc1ccccc1F)N1CCCCN2[C@H](CO)[C@@H](c3ccc(C#Cc4ccccc4)cc3)[C@H]2C1,89,9,.,.,.,.
C[C@H](CO)N1C[C@H](C)[C@@H](CN(C)Cc2ccc3c(c2)OCO3)Oc2ccc(NC(=O)CCCCCC(=O)Nc3ccccc3N)cc2CC1=O,101*,-3,109*,79,-6,0
